From PubChem BioAssay (NCATS) come the findings set out here.

The nature of assay [1]: AP1 Signaling Pathway (AID 357; active = well fitted curve in either direction with a large enough effect, not every such curve was filed as active;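 also: ME-180 reporter cells stimulated with EGF at its EC50 level; % is scaled to controls: 0 for no effect and ±100 for the full control effect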). Particulars: ME-180 AP-1-bla reporter, EGF-induced, beta-lactamase ratio, 5 h; at 38 µM (top of the series). Summed up: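 In this screen, ME-180 cells in Opti-MEM with 0.5% dialyzed FBS received EC50 EGF and compound titrations for 5 h. AP-1 reporter beta-lactamase was detected via CCF4 ratio, giving AC50 for positive and negative modulators.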

Assay [2] concerns the target Cytochrome P450 1A2 (Homo sapiens) (UniProt P05177). The experiment in a line: p450-cyp1a2 (AID 410; calls by dose curve;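 also: -100% = full effect of reference inhibitor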). Summed up:
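Luminescent readout of luciferin formed from Luciferin-ME by human CYP1A2; data normalized against complete inhibition by 57 uM furafylline. Enzyme 20nM, substrate 100uM at Km, 100mM KPO4 buffer, 60 min reaction at room temperature.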

The nature of assay [3]: NFAT Signaling Pathway (AID 444; active = well fitted curve in either direction with a large enough effect, not every such curve was filed as active;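 also: carbachol stimulus at about its EC50 of 1 µM final; % is scaled to controls: 0 for no effect and ±100 for the full control effect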). Particulars: Jurkat NFAT-bla M1, carbachol, beta-lactamase ratio, 5 h; at 38 µM (top of the series). Summed up: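 Jurkat cells with NFAT-driven β-lactamase reporter and co-expressed M1 receptor, stimulated with carbachol (final 1 uM, ~EC50), compound titration, 5 h at 37 °C. CCF4 loaded 1 h at RT; 460/530 nm ratio gave %activity and AC50.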

Assay [4] in a line: Stat Signaling Pathway (AID 446; active = well fitted curve in either direction with a large enough effect, not every such curve was filed as active;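 also: ME-180 cervical cancer cells given 40 pM IL-6 alongside compound; SIE-controlled beta-lactamase reporter measured as 460/530 nm FRET emission ratio; % is scaled to controls: 0 for no effect and ±100 for the full control effect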). Particulars: ME-180 SIE beta-lactamase reporter, IL-6 stimulated, 5 h; at 38 µM (top of the series). A digest of the protocol:
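Screening format detects activators and inhibitors alike: ME-180 SIE-bla cells stimulated at 40 pM IL-6 for 5 hrs with compound, then dual-emission beta-lactamase read at 405 nm excitation.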

The target of assay [5] is Glucocorticoid receptor (Homo sapiens) (UniProt P04150). The experiment in a line: GR-GFP Redistribution (AID 450;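 active = compounds whose dose series gives a full or clear partial fitted curve of increased nuclear translocation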; also: potency is read from the fitted curve at half-maximal effect). Particulars: U2OS GR-GFP nuclear translocation, laser cytometry, 2 h.
Assay [6] shares this target. The experiment in a line: GR-EFC Redistribution (AID 451; calls by dose curve; also: potency is read from the fitted curve at half-maximal effect). Particulars: CHO-K1 GR-EFC translocation, beta-gal luminescence, 2 h. Summed up: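 CHO-K1 cells expressing nuclear EA and GR-ED fragments of b-gal; compounds titrated up to 46 uM final, 2 h at 37 C. GR nuclear translocation read as complemented b-gal luminescence after 1 h RT detection.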
Assay [7] addresses 3',5'-cyclic-AMP phosphodiesterase 4B (Homo sapiens) (UniProt Q07343). The experiment in a line: qHTS Assay for Inhibitors of PDE-IV (AID 607; active = well fitted activation curve with a large enough effect in the main read-out, with a control signal flat, not every such curve was filed as active; also: % of control where 0% means no effect). A digest of the protocol:
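The readout is membrane depolarisation from a cAMP-sensing CNG channel, detected with a potential dye at ex 535/em 590. Cells were HEK293-derived (endogenous PDE-IV) at 1000 cells/well, titrated up to 22.9 uM final.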

The target of assay [8] is Guanine nucleotide-binding protein G(i) subunit alpha-1 (Homo sapiens) (UniProt P63096). The experiment in a line: qHTS Assay for Inhibitors of RGS12 GoLoco Motif Activity (Green Fluorophore) (AID 879).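 Also: 0% = labeled peptide with Gαi1 and full inhibition = labeled peptide alone without protein; negative values mean loss of peptide binding seen as reduced polarization.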 A digest of the protocol:
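Fluorescence polarization assay: 50 nM Gαi1 with 10 nM FITC-labeled RGS12 GoLoco peptide in 10 mM Tris pH 7.5, 150 mM NaCl, 0.1 mM GDP, 0.05% NP40, 10 min at room temperature with compound.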

Assay [9] has as its target Cytochrome P450 3A4 (Homo sapiens) (UniProt P08684). The experiment in a line: qHTS Assay for Activators of Cytochrome P450 3A4 (AID 885). Also: nearly all actives have a fitted effect of over 65% in size. A digest of the protocol: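 Steps: enzyme/substrate mix dispensed; compound added, 10 min RT; NADPH regeneration solution added, 60 min RT; luciferin detection buffer stops reaction; 20 min later luminescence measured.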
A short description of assay [10]: qHTS Assay for Identification of Small Molecule Agonists for Thrombopoietin (TPO) Signaling Pathway (AID 917). Also: % is scaled to controls: 0 for no effect and ±100 for the full control effect. A digest of the protocol:
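Murine Ba/F3 cells expressing human TPO receptor and GPIIb-promoter luciferase, IL-3-starved overnight, given compound plus TPO at 26 pM (EC50). After 24 h at 37 C, 5% CO2, luminescence read.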

In assay [11] the target is Muscarinic acetylcholine receptor M1 (Rattus norvegicus) (UniProt P08482). Nature of the assay: qHTS Assay for Antagonists of Acetylcholine Muscarinic M1 Receptor: Measurement of IP-One Response (AID 944). Also: nearly all actives have a fitted effect of over 75% in size. Summed up: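 M1-CHO (rat), 2000 cells/well, overnight recovery; cpd 10 min; carbachol EC80 (200 nM), 30 min, HEPES buffer + 50 mM LiCl pH 7.4; IP-One HTRF, Ex 337, Em 620/665 nm.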

Assay [12] deals with Pyruvate kinase (Leishmania mexicana) (UniProt Q27686). The experiment in a line: qHTS Validation Assay for Inhibitors of Leishmania Mexicana Pyruvate Kinase (AID 945).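 Also: 0% = DMSO only neutral control wells.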 Summed up: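 Eight-point qHTS titrations in triplicate, data normalized to DMSO neutral control. Reaction: 0.2 nM LmPYK E451W mutant, 0.5 mM PEP, 0.1 mM ADP, 7 mM MgCl2, pH 7.2, one hour at room temperature; luminescent ATP detection.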

The nature of assay [13]: Validation of Assay for Modulators of Lamin A Splicing (AID 1459; active = well fitted curve in the direction sought with a large enough effect in the signal ratio; the % refers to the signal ratio;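 also: cells exposed to compound for two days before reading; 0% is about no effect; ratio rise marks activators and ratio drop marks inhibitors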). A digest of the protocol:
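S3 HeLa stably expressing lamin A-EGFP splicing minigene and DsRed2, 600 cells/well in Opti-MEM with 2% FBS, treated 48 h at 37C; laser-scanning cytometry gives GFP/RFP total intensity ratio; ancitabine positive control, 0.5% DMSO vehicle.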

A short description of assay [14]: qHTS Assay for Lipid Storage Modulators (AID 1519; calls by dose curve). Particulars: Drosophila S3 cells, BODIPY lipid droplet/cell ratio, laser cytometry, cells loaded with oleic acid. Summed up: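 Cells seeded at 5,000 per well were treated with compounds over a concentration series and loaded with oleic acid (400 uM, as added). Lipid droplet fluorescence (488 nm excitation, 500-530 nm channel) was read by laser-scanning cytometry and normalized to 20 uM Triacsin C.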

Assay [15] can be described thus: Counterscreen for APE1 Inhibitors: Fluorescent Dye Displacement Validation Assay (AID 1707).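 Also: plate controls were ThO with dsDNA and no compound for no effect and ThO without dsDNA for full effect.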 A digest of the protocol:
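Assay buffer: Tris-HCl pH7.5 with 50mM NaCl, 2 mM MgCl2, 0.01% Tween-20. Dye 250 nM, duplex 50 nM final. Readout: decrease in ThO endpoint fluorescence, 480 nm excitation, 540 nm emission.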

Assay [16] addresses Endonuclease 4 (Escherichia coli (strain K12)) (UniProt P0A6C1). The experiment in a line: Counterscreen for APE1 Inhibitors: qHTS Validation Assay for Inhibitors of Endonuclease IV (AID 1708). Also: % is scaled to controls: 0 for no effect and ±100 for the full control effect. A digest of the protocol: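 E. coli EndoIV at 2 nM final, preincubated 15 min at room temperature with compound, then 50 nM TAMRA/BHQ-2 THF abasic-site duplex added. Buffer: 50 mM Tris-HCl pH 7.5, 50 mM NaCl, 2 mM MgCl2, 1 mM DTT, 0.01% Tween-20. Kinetic fluorescence increase, third minus first read.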

Assay [17] in a line: qHTS for differential inhibitors of proliferation of Plasmodium falciparum line 7G8 (AID 1815).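 Also: parasite growth measured after three days of incubation; plate controls were vehicle wells for no effect and reference inhibitor wells for full effect.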

Inconclusive results are not listed. The source made the active and inactive calls. Unless noted, calls follow the shape of the dose curve; as a rule, active = well fitted curve in the direction sought with a large enough effect; inconclusive = small, poorly fitted or top-dose-only effect, or another doubt; inactive = no such curve, though single readings can be large; an effect the other way counts as inactive or inconclusive.

Chain of Glucocorticoid receptor (Homo sapiens) (P04150 whole entry, looked up, the tested form may be a part): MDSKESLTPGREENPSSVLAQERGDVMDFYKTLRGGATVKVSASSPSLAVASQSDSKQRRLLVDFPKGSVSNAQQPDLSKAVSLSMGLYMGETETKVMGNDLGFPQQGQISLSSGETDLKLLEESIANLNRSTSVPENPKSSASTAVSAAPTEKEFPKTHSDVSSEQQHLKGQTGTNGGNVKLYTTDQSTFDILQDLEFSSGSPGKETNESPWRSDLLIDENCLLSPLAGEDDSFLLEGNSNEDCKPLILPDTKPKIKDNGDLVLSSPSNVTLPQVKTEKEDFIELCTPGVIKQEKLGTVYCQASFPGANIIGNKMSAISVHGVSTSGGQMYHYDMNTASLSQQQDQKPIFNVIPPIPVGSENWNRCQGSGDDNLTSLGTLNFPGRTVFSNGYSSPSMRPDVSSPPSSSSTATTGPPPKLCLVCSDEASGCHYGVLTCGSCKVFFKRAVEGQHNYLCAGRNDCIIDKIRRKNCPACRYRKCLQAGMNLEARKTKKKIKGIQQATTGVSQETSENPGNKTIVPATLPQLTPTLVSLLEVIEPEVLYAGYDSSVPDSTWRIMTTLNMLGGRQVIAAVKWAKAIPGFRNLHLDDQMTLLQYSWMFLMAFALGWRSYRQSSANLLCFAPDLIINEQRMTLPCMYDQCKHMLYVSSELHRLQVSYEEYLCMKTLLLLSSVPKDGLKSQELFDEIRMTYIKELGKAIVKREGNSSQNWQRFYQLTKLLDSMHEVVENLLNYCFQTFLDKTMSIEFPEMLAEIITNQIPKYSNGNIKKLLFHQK
Chain of Cytochrome P450 1A2 (Homo sapiens) (P05177 whole entry, looked up): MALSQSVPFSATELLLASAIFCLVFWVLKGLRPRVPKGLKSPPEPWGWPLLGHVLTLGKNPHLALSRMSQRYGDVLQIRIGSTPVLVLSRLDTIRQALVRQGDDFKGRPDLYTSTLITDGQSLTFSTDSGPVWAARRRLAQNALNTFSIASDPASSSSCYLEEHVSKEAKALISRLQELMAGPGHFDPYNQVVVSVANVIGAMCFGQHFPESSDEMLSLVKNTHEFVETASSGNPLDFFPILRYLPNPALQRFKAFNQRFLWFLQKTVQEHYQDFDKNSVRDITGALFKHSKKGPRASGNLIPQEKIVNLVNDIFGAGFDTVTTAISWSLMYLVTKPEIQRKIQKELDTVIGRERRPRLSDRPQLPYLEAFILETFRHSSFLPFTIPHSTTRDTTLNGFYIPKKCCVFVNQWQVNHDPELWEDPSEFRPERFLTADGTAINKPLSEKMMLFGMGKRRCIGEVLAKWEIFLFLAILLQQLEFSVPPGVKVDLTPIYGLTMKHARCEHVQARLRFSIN
Chain of Guanine nucleotide-binding protein G(i) subunit alpha-1 (Homo sapiens) (P63096 whole entry, looked up): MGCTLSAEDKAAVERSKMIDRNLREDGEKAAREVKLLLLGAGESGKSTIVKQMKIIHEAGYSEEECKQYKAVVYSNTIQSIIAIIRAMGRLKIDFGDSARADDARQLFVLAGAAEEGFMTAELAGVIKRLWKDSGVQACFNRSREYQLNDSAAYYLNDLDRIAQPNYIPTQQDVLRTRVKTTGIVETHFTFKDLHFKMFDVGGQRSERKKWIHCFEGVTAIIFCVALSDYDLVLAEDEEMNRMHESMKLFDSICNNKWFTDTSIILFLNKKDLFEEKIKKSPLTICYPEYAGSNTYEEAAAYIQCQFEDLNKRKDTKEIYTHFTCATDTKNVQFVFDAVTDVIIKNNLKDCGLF
Chain of Cytochrome P450 3A4 (Homo sapiens) (P08684 whole entry, looked up): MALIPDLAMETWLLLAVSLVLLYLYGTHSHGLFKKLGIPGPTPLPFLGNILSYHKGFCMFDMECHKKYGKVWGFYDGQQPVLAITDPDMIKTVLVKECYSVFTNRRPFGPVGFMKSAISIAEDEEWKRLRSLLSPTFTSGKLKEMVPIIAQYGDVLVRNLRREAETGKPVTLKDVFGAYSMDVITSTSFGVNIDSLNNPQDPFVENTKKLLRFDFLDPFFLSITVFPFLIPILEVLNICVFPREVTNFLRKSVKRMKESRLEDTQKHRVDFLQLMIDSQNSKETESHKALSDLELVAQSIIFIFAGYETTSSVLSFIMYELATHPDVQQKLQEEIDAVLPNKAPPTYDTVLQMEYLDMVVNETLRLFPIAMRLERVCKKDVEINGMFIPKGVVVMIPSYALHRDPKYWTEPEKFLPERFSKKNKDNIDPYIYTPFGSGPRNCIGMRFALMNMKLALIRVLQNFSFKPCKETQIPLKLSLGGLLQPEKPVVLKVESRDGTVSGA
Chain of Muscarinic acetylcholine receptor M1 (Rattus norvegicus) (P08482 whole entry, looked up): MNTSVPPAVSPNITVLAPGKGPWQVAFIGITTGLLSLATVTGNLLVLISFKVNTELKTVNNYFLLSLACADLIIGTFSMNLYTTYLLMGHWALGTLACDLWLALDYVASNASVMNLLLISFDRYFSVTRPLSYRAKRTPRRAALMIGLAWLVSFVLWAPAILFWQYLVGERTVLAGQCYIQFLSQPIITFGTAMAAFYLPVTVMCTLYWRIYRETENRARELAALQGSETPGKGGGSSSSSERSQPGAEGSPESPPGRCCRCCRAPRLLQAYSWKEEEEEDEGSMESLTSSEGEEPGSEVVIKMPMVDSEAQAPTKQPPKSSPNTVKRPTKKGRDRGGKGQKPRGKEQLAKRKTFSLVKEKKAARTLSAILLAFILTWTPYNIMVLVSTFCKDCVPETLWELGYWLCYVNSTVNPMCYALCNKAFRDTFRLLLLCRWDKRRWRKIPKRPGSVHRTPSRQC
Chain of Pyruvate kinase (Leishmania mexicana) (Q27686 2-499 E452W): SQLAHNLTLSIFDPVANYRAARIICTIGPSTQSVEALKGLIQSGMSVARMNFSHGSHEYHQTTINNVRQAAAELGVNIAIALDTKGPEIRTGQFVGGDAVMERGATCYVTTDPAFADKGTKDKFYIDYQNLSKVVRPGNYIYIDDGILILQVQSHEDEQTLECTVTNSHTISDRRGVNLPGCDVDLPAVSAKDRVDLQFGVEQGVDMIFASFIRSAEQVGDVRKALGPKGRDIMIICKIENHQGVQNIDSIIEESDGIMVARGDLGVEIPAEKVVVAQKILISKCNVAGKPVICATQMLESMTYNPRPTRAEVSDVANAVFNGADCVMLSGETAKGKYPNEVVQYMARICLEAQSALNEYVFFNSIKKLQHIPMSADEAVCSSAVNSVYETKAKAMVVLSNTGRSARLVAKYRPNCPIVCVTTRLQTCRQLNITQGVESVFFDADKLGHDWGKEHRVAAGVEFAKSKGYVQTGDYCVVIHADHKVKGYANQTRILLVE
Chain of 3',5'-cyclic-AMP phosphodiesterase 4B (Homo sapiens) (Q07343 whole entry, looked up): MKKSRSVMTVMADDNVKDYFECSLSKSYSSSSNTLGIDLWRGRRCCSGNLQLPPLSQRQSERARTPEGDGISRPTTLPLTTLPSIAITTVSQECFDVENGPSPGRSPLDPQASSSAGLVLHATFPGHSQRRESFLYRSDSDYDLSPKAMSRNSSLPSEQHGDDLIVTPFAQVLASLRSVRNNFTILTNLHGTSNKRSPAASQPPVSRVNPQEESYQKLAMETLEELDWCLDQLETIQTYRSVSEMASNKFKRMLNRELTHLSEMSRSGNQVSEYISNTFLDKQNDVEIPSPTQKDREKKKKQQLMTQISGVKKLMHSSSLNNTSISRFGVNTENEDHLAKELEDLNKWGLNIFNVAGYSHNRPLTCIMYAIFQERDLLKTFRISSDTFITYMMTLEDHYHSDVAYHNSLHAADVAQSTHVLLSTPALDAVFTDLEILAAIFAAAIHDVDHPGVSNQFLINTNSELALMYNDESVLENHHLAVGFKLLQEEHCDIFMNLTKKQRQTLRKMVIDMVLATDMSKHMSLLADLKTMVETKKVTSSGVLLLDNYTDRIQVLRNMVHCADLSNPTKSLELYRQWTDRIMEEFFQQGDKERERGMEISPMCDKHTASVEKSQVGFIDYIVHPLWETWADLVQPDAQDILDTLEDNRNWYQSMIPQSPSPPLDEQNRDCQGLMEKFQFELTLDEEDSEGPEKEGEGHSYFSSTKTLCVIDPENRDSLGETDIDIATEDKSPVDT

Consider `CC(N)=NCc1cccc(CN)c1`, for which the activity change, negative = inhibition in [1] was -2.56% (inactive); in assay [3], -2.12% (inactive); in assay [14] (at 57.5 µM (top of the series)) it was 0.387% (inactive). Besides, the Potency result in [2], in assay [7], in [9], in [10], in assay [11] and in [12] was “inactive” in each case. For the same molecule, the Potency result in [15], in assay [16] and in assay [17] was “inactive” throughout. Further, the activity, negative = inhibition in assay [4] was 3.99% (inactive). Moreover, the Potency in assay [5] and in assay [6] was > 46 µM (inactive) each time. Besides, the molecule was called inactive in assay [8] and in [13]. Moreover, the figures for the max response in assay [14] (measured here: cell count channel max response) and in assay [14] (measured here: lipid channel max response) were -16.1% and -15%, respectively.
